Hit rate of the full screen: of about 5,500 compounds, about 2,000 (36%) were called active. Inconclusive results (about 18%) are left out. Rule as the data show it: active = normalized growth mostly below about 0.91 (no sharp cut-off); inconclusive = no clear call, values can overlap the other calls; inactive = mostly above about 0.92. The list shows a part of the results.
Experiment: chemical genetic growth profiling, strain panel (AID 1159580);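 also: tested at 20 µM; growth read once vehicle control cultures reached saturation at 30 °C; 1 = growth at the plate median or of vehicle wells; lower values mean less growth of the strain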
Conditions: growth OD

Measured: normalized growth

COc1cc(O)c(C(=O)/C=C/c2ccccc2)c(OC)c1
active: S. cerevisiae deletion strains, locus YJL187C, strain SWE1 (second series), active compounds read low 0.866 | S. cerevisiae deletion strains, locus YKL068W, active compounds read low 0.934 | S. cerevisiae deletion strains, locus YKL160W, strain elf1, active compounds read low 0.852 | S. cerevisiae deletion strains, locus YKR001C, strain vps1, active compounds read low 0.642 | S. cerevisiae deletion strains, locus YLL001W, strain dnm1, active compounds read low 0.899 | S. cerevisiae deletion strains, locus YLR027C, strain aat2, active compounds read low 0.859 | S. cerevisiae deletion strains, locus YLR039C, strain RIC1, active compounds read low 0.674 | S. cerevisiae deletion strains, locus YLR058C, strain SHM2, active compounds read low 0.848 | S. cerevisiae deletion strains, locus YLR102C, strain apc9, active compounds read low 0.922 | S. cerevisiae deletion strains, locus YLR221C, strain rsa3, active compounds read low 0.844 | S. cerevisiae deletion strains, locus YLR258W, strain gsy2, active compounds read low 0.907 | S. cerevisiae deletion strains, locus YLR262C, strain YPT6 (second series), active compounds read low 0.774 | S. cerevisiae deletion strains, locus YLR268W, strain sec22, active compounds read low 0.804 | S. cerevisiae deletion strains, locus YLR320W, strain mms22, active compounds read low 0.748 | S. cerevisiae deletion strains, locus YLR371W, strain rom2, active compounds read low 0.8 | S. cerevisiae deletion strains, locus YLR418C, strain cdc73, active compounds read low 0.41 | S. cerevisiae deletion strains, locus YML032C, strain rad52, active compounds read low 0.826 | S. cerevisiae deletion strains, locus YML120C, strain ndi1, active compounds read low 0.866 | S. cerevisiae deletion strains, locus YML124C, strain tub3, active compounds read low 0.923 | S. cerevisiae deletion strains, locus YMR078C, strain ctf18, active compounds read low 0.898 | S. cerevisiae deletion strains, locus YMR205C, strain PFK2, active compounds read low 0.805 | S. cerevisiae deletion strains, locus YMR223W, strain ubp8, active compounds read low 0.87 | S. cerevisiae deletion strains, locus YMR307W, strain GAS1, active compounds read low 0.502 | S. cerevisiae deletion strains, locus YNL071W, strain lat1, active compounds read low 0.503 | S. cerevisiae deletion strains, locus YNL233W, strain BNI4, active compounds read low 0.766 | S. cerevisiae deletion strains, locus YNL298W, strain CLA4, active compounds read low 0.879 | S. cerevisiae deletion strains, locus YNL307C, strain MCK1, active compounds read low 0.301 | S. cerevisiae deletion strains, locus YOL147C, strain pex11, active compounds read low 0.739 | S. cerevisiae deletion strains, locus YOR070C, strain gyp1, active compounds read low 0.897 | S. cerevisiae deletion strains, locus YOR083W, strain WHI5, active compounds read low 0.852 | S. cerevisiae deletion strains, locus YOR106W, strain vam3, active compounds read low 0.802 | S. cerevisiae deletion strains, locus YOR136W, strain idh2, active compounds read low 0.907 | S. cerevisiae deletion strains, locus YOR144C, strain elg1, active compounds read low 0.878 | S. cerevisiae deletion strains, locus YOR184W, strain ser1, active compounds read low 0.602 | S. cerevisiae deletion strains, locus YOR265W, strain rbl2, active compounds read low 0.903 | S. cerevisiae deletion strains, locus YOR290C, strain snf2, active compounds read low 0.853 | S. cerevisiae deletion strains, locus YPL051W, strain arl3, active compounds read low 0.82 | S. cerevisiae deletion strains, locus YPL078C, strain atp4, active compounds read low 0.864 | S. cerevisiae deletion strains, locus YPL106C, strain sse1, active compounds read low 0.772 | S. cerevisiae deletion strains, locus YPL240C, strain hsp82, active compounds read low 0.919 | S. cerevisiae deletion strains, locus YPR119W, strain clb2, active compounds read low 0.921 | S. cerevisiae deletion strains, locus YPR163C, strain tif3, active compounds read low 0.605 | S. cerevisiae deletion strains, locus YPR167C, strain met16, active compounds read low 0.869 | S. cerevisiae deletion strains, strain wtn01, active compounds read low 0.816
inactive: S. cerevisiae deletion strains, locus YJL168C, strain set2, active compounds read low 0.943 | S. cerevisiae deletion strains, locus YKL009W, strain mrt4, active compounds read low 0.89 | S. cerevisiae deletion strains, locus YKL085W, strain MDH1 (second series), active compounds read low 0.952 | S. cerevisiae deletion strains, locus YKL085W, strain MDH1, active compounds read low 0.952 | S. cerevisiae deletion strains, locus YKL190W, strain CNB1, active compounds read low 0.953 | S. cerevisiae deletion strains, locus YKR026C, strain gcn3, active compounds read low 0.95 | S. cerevisiae deletion strains, locus YKR091W, strain srl3, active compounds read low 0.942 | S. cerevisiae deletion strains, locus YLL026W, active compounds read low 0.937 | S. cerevisiae deletion strains, locus YLL041C, strain sdh2, active compounds read low 0.943 | S. cerevisiae deletion strains, locus YLR262C, strain YPT6, active compounds read low 0.708 | S. cerevisiae deletion strains, locus YLR342W, strain FKS1 (second series), active compounds read low 0.876 | S. cerevisiae deletion strains, locus YLR342W, strain FKS1, active compounds read low 0.93 | S. cerevisiae deletion strains, locus YLR357W, strain rsc2, active compounds read low 1.01 | S. cerevisiae deletion strains, locus YLR370C, strain arc18, active compounds read low 0.943 | S. cerevisiae deletion strains, locus YLR384C, strain iki3, active compounds read low 0.947 | S. cerevisiae deletion strains, locus YML016C, strain PPZ1, active compounds read low 0.931 | S. cerevisiae deletion strains, locus YMR058W, strain fet3, active compounds read low 0.918 | S. cerevisiae deletion strains, locus YMR125W, strain sto1, active compounds read low 0.893 | S. cerevisiae deletion strains, locus YMR129W, active compounds read low 0.937 | S. cerevisiae deletion strains, locus YMR231W, strain pep5, active compounds read low 0.967 | S. cerevisiae deletion strains, locus YNL067W, strain RPL9B, active compounds read low 0.925 | S. cerevisiae deletion strains, locus YNL128W, strain TEP1, active compounds read low 0.95 | S. cerevisiae deletion strains, locus YNL209W, strain ssb2, active compounds read low 0.95 | S. cerevisiae deletion strains, locus YNL248C, strain rpa49, active compounds read low 0.951 | S. cerevisiae deletion strains, locus YNL250W, strain rad50, active compounds read low 0.979 | S. cerevisiae deletion strains, locus YNL271C, strain bni1, active compounds read low 0.953 | S. cerevisiae deletion strains, locus YNL322C, strain KRE1 (second series), active compounds read low 0.947 | S. cerevisiae deletion strains, locus YNL322C, strain KRE1, active compounds read low 0.948 | S. cerevisiae deletion strains, locus YNR049C, strain mso1, active compounds read low 0.964 | S. cerevisiae deletion strains, locus YNR052C, strain pop2, active compounds read low 0.946 | S. cerevisiae deletion strains, locus YOL006C, strain TOP1, active compounds read low 0.733 | S. cerevisiae deletion strains, locus YOL012C, strain htz1 1.12 | S. cerevisiae deletion strains, locus YOR001W, strain rrp6, active compounds read low 0.894 | S. cerevisiae deletion strains, locus YOR061W, strain CKA2, active compounds read low 0.957 | S. cerevisiae deletion strains, locus YOR069W, strain VPS5, active compounds read low 0.94 | S. cerevisiae deletion strains, locus YOR080W, strain dia2, active compounds read low 0.966 | S. cerevisiae deletion strains, locus YOR270C, strain vph1, active compounds read low 0.811 | S. cerevisiae deletion strains, locus YOR316C, strain cot1, active compounds read low 0.931 | S. cerevisiae deletion strains, locus YPR141C, strain kar3, active compounds read low 0.96 | S. cerevisiae strains, strain wild type, active compounds read low 0.905
